From paper PMC5540273 (PLoS ONE, 2017)

Tests used:
Settings in all cases: concentration: 1 μM, replicates: in singlicate; n = 1
MAST1 = system: MAST1
MEK1 = system: T1, MEK1
T1 construct: gene MAP2K1

MEK2 = system: T2, MEK2
T2 construct: gene MAP2K2

MEK3 = system: T3, MEK3
T3 construct: gene MAP2K3

MEK4 = system: T4, MEK4
T4 construct: gene MAP2K4

MEK5 = system: T5, MEK5
T5 construct: gene MAP2K5

MEK6 = system: T6, MEK6
T6 construct: gene MAP2K6

MELK = system: MELK
MERTK = system: MERTK
MET = system: MET
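Note: KINOMEscan kinase panel screen.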

Compound: CC[C@@H]1CO[C@H](C(=O)Nc2ccccc2)CN1c1cc(-c2ccc3c(N)n[nH]c3c2)nc(NC)n1 [GSK2376236]
- %Inh (MAST1): 0%
- %Inh (MEK1): 5%
- %Inh (MEK2): 13%
- %Inh (MEK3): 0%
- %Inh (MEK4): 0%
- %Inh (MEK5): 0%
- %Inh (MEK6): 0%
- %Inh (MELK): 56%
- %Inh (MERTK): 3%
- %Inh (MET): 0%

Compound: O=C1NC(=O)C(c2ccc(Cl)cc2)=C1Nc1ccc(O)cc1 [SB-340867]
- %Inh (MAST1): 24%
- %Inh (MEK1): 0%
- %Inh (MEK2): 0%
- %Inh (MEK3): 9%
- %Inh (MEK4): 0%
- %Inh (MEK5): 8%
- %Inh (MEK6): 0%
- %Inh (MELK): 1%
- %Inh (MERTK): 0%
- %Inh (MET): 0%

Compound: CNC(=O)c1ccc(C)c(-n2c(C)cc(OCc3ccc(F)cc3F)c(Br)c2=O)c1
- %Inh (MAST1): 0%
- %Inh (MEK1): 0%
- %Inh (MEK2): 0%
- %Inh (MEK3): 0%
- %Inh (MEK4): 0%
- %Inh (MEK5): 0%
- %Inh (MEK6): 0%
- %Inh (MELK): 14%
- %Inh (MERTK): 0%
- %Inh (MET): 0%

Compound: O=C(Nc1n[nH]c2nc(-c3ccco3)c(Br)cc12)C1CCN(Cc2ccccc2)C1.O=C(O)[C@H](O)[C@@H](O)C(=O)O (centres unmarked) [SB-742034]
- %Inh (MAST1): 13%
- %Inh (MEK1): 1%
- %Inh (MEK2): 25%
- %Inh (MEK3): 21%
- %Inh (MEK4): 20%
- %Inh (MEK5): 32%
- %Inh (MEK6): 16%
- %Inh (MELK): 2%
- %Inh (MERTK): 0%
- %Inh (MET): 0%

Compound: COc1nccc(-c2c(-c3ccc(F)cc3)ncn2CCCN2CCOCC2)n1 [SB-282852]
- %Inh (MAST1): 20%
- %Inh (MEK1): 0%
- %Inh (MEK2): 25%
- %Inh (MEK3): 31%
- %Inh (MEK4): 23%
- %Inh (MEK5): 7%
- %Inh (MEK6): 0%
- %Inh (MELK): 0%
- %Inh (MERTK): 19%
- %Inh (MET): 0%

Compound: CNc1nc(-c2ccc3c(N)n[nH]c3c2)cc(N2C[C@@H](C(=O)Nc3ccccc3)CC[C@H]2C)n1 [GSK2298859]
- %Inh (MAST1): 0%
- %Inh (MEK1): 0%
- %Inh (MEK2): 0%
- %Inh (MEK3): 0%
- %Inh (MEK4): 7%
- %Inh (MEK5): 7%
- %Inh (MEK6): 0%
- %Inh (MELK): 58%
- %Inh (MERTK): 35%
- %Inh (MET): 0%

Compound: Fc1ccc(-c2nn3cccc(F)c3c2-c2ccncc2)cc1 [GW475620]
- %Inh (MAST1): 0%
- %Inh (MEK1): 0%
- %Inh (MEK2): 0%
- %Inh (MEK3): 0%
- %Inh (MEK4): 29%
- %Inh (MEK5): 8%
- %Inh (MEK6): 0%
- %Inh (MELK): 41%
- %Inh (MERTK): 3%
- %Inh (MET): 0%

Compound: Cc1cccc2c(-c3ccncn3)c(-c3ccc(F)cc3)nn12 [GW515532]
- %Inh (MAST1): 7%
- %Inh (MEK1): 0%
- %Inh (MEK2): 0%
- %Inh (MEK3): 0%
- %Inh (MEK4): 19%
- %Inh (MEK5): 10%
- %Inh (MEK6): 0%
- %Inh (MELK): 0%
- %Inh (MERTK): 15%
- %Inh (MET): 0%

Compound: CC(=O)c1cccc(NC(=O)NC2CCN(c3ccnc(Nc4ccc(F)cc4)n3)C2)c1 (centres unmarked) [GSK1379710]
- %Inh (MAST1): 30%
- %Inh (MEK1): 6%
- %Inh (MEK2): 16%
- %Inh (MEK3): 9%
- %Inh (MEK4): 57%
- %Inh (MEK5): 34%
- %Inh (MEK6): 9%
- %Inh (MELK): 12%
- %Inh (MERTK): 40%
- %Inh (MET): 0%

Compound: Nc1ncnc2occ(-c3ccc4c(c3)CCN4C(=O)Cc3cc(F)ccc3F)c12 [GSK2645446]
- %Inh (MAST1): 0%
- %Inh (MEK1): 0%
- %Inh (MEK2): 0%
- %Inh (MEK3): 0%
- %Inh (MEK4): 2%
- %Inh (MEK5): 92.3%
- %Inh (MEK6): 0%
- %Inh (MELK): 3%
- %Inh (MERTK): 34%
- %Inh (MET): 0%

Compound: O=C(Nc1n[nH]c2nc(-c3cccs3)c(Br)cc12)C1CCCC1 [SB-743341]
- %Inh (MAST1): 12%
- %Inh (MEK1): 15%
- %Inh (MEK2): 14%
- %Inh (MEK3): 18%
- %Inh (MEK4): 23%
- %Inh (MEK5): 31%
- %Inh (MEK6): 0%
- %Inh (MELK): 0%
- %Inh (MERTK): 0%
- %Inh (MET): 0%

Compound: CC(=O)c1c(C)c2cnc(Nc3ccc(N4CCNCC4)cn3)nc2n(C2CCCC2)c1=O
- %Inh (MAST1): 0%
- %Inh (MEK1): 0%
- %Inh (MEK2): 0%
- %Inh (MEK3): 0%
- %Inh (MEK4): 0%
- %Inh (MEK5): 1%
- %Inh (MEK6): 0%
- %Inh (MELK): 5%
- %Inh (MERTK): 0%
- %Inh (MET): 0%

Compound: Cc1c(Cn2c3ccccc3n3c(=O)cc(N4CCOCC4)nc23)cccc1C(F)(F)F [GSK2306394]
- %Inh (MAST1): 0%
- %Inh (MEK1): 0%
- %Inh (MEK2): 0%
- %Inh (MEK3): 0%
- %Inh (MEK4): 17%
- %Inh (MEK5): 59%
- %Inh (MEK6): 0%
- %Inh (MELK): 66%
- %Inh (MERTK): 33%
- %Inh (MET): 0%

Compound: COc1ccc(Nc2nccc(N3CCC(NC(=O)c4cc5ccccc5s4)C3)n2)cc1 (centres unmarked) [GSK1379738]
- %Inh (MAST1): 0%
- %Inh (MEK1): 0%
- %Inh (MEK2): 0%
- %Inh (MEK3): 0%
- %Inh (MEK4): 23%
- %Inh (MEK5): 10%
- %Inh (MEK6): 0%
- %Inh (MELK): 0%
- %Inh (MERTK): 0%
- %Inh (MET): 0%

Compound: COc1ccc(CSc2nnc(-c3ccc4c(c3)CCO4)o2)cc1
- %Inh (MAST1): 7%
- %Inh (MEK1): 0%
- %Inh (MEK2): 0%
- %Inh (MEK3): 0%
- %Inh (MEK4): 0%
- %Inh (MEK5): 1%
- %Inh (MEK6): 0%
- %Inh (MELK): 0%
- %Inh (MERTK): 0%
- %Inh (MET): 0%

Compound: COc1ccc(-c2coc3ccc(-c4nnc(C)o4)cc23)cc1
- %Inh (MAST1): 0%
- %Inh (MEK1): 0%
- %Inh (MEK2): 4%
- %Inh (MEK3): 0%
- %Inh (MEK4): 1%
- %Inh (MEK5): 0%
- %Inh (MEK6): 0%
- %Inh (MELK): 0%
- %Inh (MERTK): 8%
- %Inh (MET): 0%

Compound: O=C(Nc1n[nH]c2cc(-c3ccsc3)ccc12)C1CC1 [SB-732932]
- %Inh (MAST1): 36%
- %Inh (MEK1): 11%
- %Inh (MEK2): 16%
- %Inh (MEK3): 17%
- %Inh (MEK4): 18%
- %Inh (MEK5): 50%
- %Inh (MEK6): 0%
- %Inh (MELK): 0%
- %Inh (MERTK): 14%
- %Inh (MET): 0%
